# Measured values: PMC11062922 (Nature Chemical Biology, 2023)
# Like-named read-outs stand apart in the source and are kept apart here.
# Columns and labels:
# CLK1 = conditions: read-out: apparent Kd, n = 1
# MAP2K1 = conditions: read-out: apparent Kd, n = 1
# [1] = compound concentrations:100 nM and 1000 nM (sheet 'Lestaurtinib' of Supplementary Table 1),run:Lestaurtinib_02572_R1,Plate:MR015
substance,measurement,setting,value
Lestaurtinib,potency estimated from few doses,CLK1; [1],130 nM
same,potency estimated from few doses,"CLK1; compound concentrations:100 nM and 1000 nM (sheet 'Lestaurtinib' of Supplementary Table 1),run:Lestaurtinib_02572_R2,Plate:MR015",137 nM
same,potency estimated from few doses,"CLK1; compound concentrations:100 nM and 1000 nM (sheet 'Lestaurtinib' of Supplementary Table 1),run:Lestaurtinib_02577_R1,Plate:MR016",206 nM
same,potency estimated from few doses,"CLK1; compound concentrations:100 nM and 1000 nM (sheet 'Lestaurtinib' of Supplementary Table 1),run:Lestaurtinib_02584_R3,Plate:MR017",202 nM
same,potency estimated from few doses,"CLK1; compound concentrations:100 nM and 1000 nM (sheet 'Lestaurtinib' of Supplementary Table 1),run:Lestaurtinib_02601_R2,Plate:MR018",232 nM
same,potency estimated from few doses,"CLK1; compound concentrations:100 nM and 1000 nM (sheet 'Lestaurtinib' of Supplementary Table 1),run:Lestaurtinib_02606_R2,Plate:MR019",69.6 nM
same,potency estimated from few doses,"CLK1; compound concentrations:100 nM and 1000 nM (sheet 'Lestaurtinib' of Supplementary Table 1),run:Lestaurtinib_02606_R3,Plate:MR019",167 nM
same,potency estimated from few doses,"CLK1; compound concentrations:100 nM and 1000 nM (sheet 'Lestaurtinib' of Supplementary Table 1),run:Lestaurtinib_02624_R1,Plate:MR020",235 nM
same,potency estimated from few doses,"CLK1; compound concentrations:100 nM and 1000 nM (sheet 'Lestaurtinib' of Supplementary Table 1),run:Lestaurtinib_02624_R2,Plate:MR020",113 nM
same,potency estimated from few doses,"CLK1; compound concentrations:100 nM and 1000 nM (sheet 'Lestaurtinib' of Supplementary Table 1),run:Lestaurtinib_02624_R3,Plate:MR020",160 nM
same,potency estimated from few doses,"CLK1; compound concentrations:100 nM and 1000 nM (sheet 'Lestaurtinib' of Supplementary Table 1),run:Lestaurtinib_02724_R2,Plate:MR021",179 nM
same,potency estimated from few doses,"CLK1; compound concentrations:100 nM and 1000 nM (sheet 'Lestaurtinib' of Supplementary Table 1),run:Lestaurtinib_02724_R3,Plate:MR021",163 nM
same,potency estimated from few doses,"CLK1; compound concentrations:100 nM and 1000 nM (sheet 'Lestaurtinib' of Supplementary Table 1),run:Lestaurtinib_02741_R1,Plate:MR023",211 nM
same,potency estimated from few doses,"CLK1; compound concentrations:100 nM and 1000 nM (sheet 'Lestaurtinib' of Supplementary Table 1),run:Lestaurtinib_02748_R1,Plate:MR024",237 nM
same,potency estimated from few doses,"CLK1; compound concentrations:100 nM and 1000 nM (sheet 'Lestaurtinib' of Supplementary Table 1),run:Lestaurtinib_02752_R1,Plate:MR025",146 nM
same,potency estimated from few doses,"CLK1; compound concentrations:100 nM and 1000 nM (sheet 'Lestaurtinib' of Supplementary Table 1),run:Lestaurtinib_02765_R1,Plate:MR026",278 nM
same,potency estimated from few doses,"CLK1; compound concentrations:100 nM and 1000 nM (sheet 'Lestaurtinib' of Supplementary Table 1),run:Lestaurtinib_02765_R3,Plate:MR026",244 nM
same,potency estimated from few doses,"CLK1; compound concentrations:100 nM and 1000 nM (sheet 'Lestaurtinib' of Supplementary Table 1),run:Lestaurtinib_02766_R1,Plate:MR027",143 nM
same,potency estimated from few doses,"CLK1; compound concentrations:100 nM and 1000 nM (sheet 'Lestaurtinib' of Supplementary Table 1),run:Lestaurtinib_02766_R3,Plate:MR027",154 nM
same,potency estimated from few doses,"CLK1; compound concentrations:100 nM and 1000 nM (sheet 'Lestaurtinib' of Supplementary Table 1),run:Lestaurtinib_02768_R2,Plate:MR028",141 nM
same,potency estimated from few doses,"CLK1; compound concentrations:100 nM and 1000 nM (sheet 'Lestaurtinib' of Supplementary Table 1),run:Lestaurtinib_02768_R3,Plate:MR028",135 nM
same,potency estimated from few doses,"CLK1; compound concentrations:100 nM and 1000 nM (sheet 'Lestaurtinib' of Supplementary Table 1),run:Lestaurtinib_02795_R1,Plate:MR022",93.8 nM
same,potency estimated from few doses,"CLK1; compound concentrations:100 nM and 1000 nM (sheet 'Lestaurtinib' of Supplementary Table 1),run:Lestaurtinib_02802_R3,Plate:MR029",22.2 nM
same,potency estimated from few doses,"CLK1; compound concentrations:100 nM and 1000 nM (sheet 'Lestaurtinib' of Supplementary Table 1),run:Lestaurtinib_02896_R1,Plate:MR030",136 nM
same,potency estimated from few doses,"CLK1; compound concentrations:100 nM and 1000 nM (sheet 'Lestaurtinib' of Supplementary Table 1),run:Lestaurtinib_02896_R2,Plate:MR030",82.8 nM
same,potency estimated from few doses,"CLK1; compound concentrations:100 nM and 1000 nM (sheet 'Lestaurtinib' of Supplementary Table 1),run:Lestaurtinib_03172_R3,Plate:MR031",134 nM
same,potency estimated from few doses,"CLK1; compound concentrations:100 nM and 1000 nM (sheet 'Lestaurtinib' of Supplementary Table 1),run:Lestaurtinib_03252_R1,Plate:MR032",130 nM
same,potency estimated from few doses,"CLK1; compound concentrations:100 nM and 1000 nM (sheet 'Lestaurtinib' of Supplementary Table 1),run:Lestaurtinib_03252_R2,Plate:MR032",25.4 nM
same,potency estimated from few doses,"CLK1; compound concentrations:100 nM and 1000 nM (sheet 'Lestaurtinib' of Supplementary Table 1),run:Lestaurtinib_03260_R2,Plate:MR033",248 nM
same,potency estimated from few doses,"MAP2K1; compound concentrations:100 nM and 1000 nM (sheet 'Lestaurtinib' of Supplementary Table 1),run:Lestaurtinib_02339_R1,Plate:MR001",2070 nM
same,potency estimated from few doses,"MAP2K1; compound concentrations:100 nM and 1000 nM (sheet 'Lestaurtinib' of Supplementary Table 1),run:Lestaurtinib_02367_R1,Plate:MR003",825 nM
same,potency estimated from few doses,"MAP2K1; compound concentrations:100 nM and 1000 nM (sheet 'Lestaurtinib' of Supplementary Table 1),run:Lestaurtinib_02367_R2,Plate:MR003",1420 nM
same,potency estimated from few doses,"MAP2K1; compound concentrations:100 nM and 1000 nM (sheet 'Lestaurtinib' of Supplementary Table 1),run:Lestaurtinib_02381_R1,Plate:MR004",579 nM
same,potency estimated from few doses,"MAP2K1; compound concentrations:100 nM and 1000 nM (sheet 'Lestaurtinib' of Supplementary Table 1),run:Lestaurtinib_02381_R2,Plate:MR004",1760 nM
same,potency estimated from few doses,"MAP2K1; compound concentrations:100 nM and 1000 nM (sheet 'Lestaurtinib' of Supplementary Table 1),run:Lestaurtinib_02381_R3,Plate:MR004",2000 nM
same,potency estimated from few doses,"MAP2K1; compound concentrations:100 nM and 1000 nM (sheet 'Lestaurtinib' of Supplementary Table 1),run:Lestaurtinib_02422_R1,Plate:MR006",1620 nM
same,potency estimated from few doses,"MAP2K1; compound concentrations:100 nM and 1000 nM (sheet 'Lestaurtinib' of Supplementary Table 1),run:Lestaurtinib_02438_R2,Plate:MR008",1630 nM
same,potency estimated from few doses,"MAP2K1; compound concentrations:100 nM and 1000 nM (sheet 'Lestaurtinib' of Supplementary Table 1),run:Lestaurtinib_02438_R3,Plate:MR008",1400 nM
same,potency estimated from few doses,"MAP2K1; compound concentrations:100 nM and 1000 nM (sheet 'Lestaurtinib' of Supplementary Table 1),run:Lestaurtinib_02443_R1,Plate:MR009",1540 nM
same,potency estimated from few doses,"MAP2K1; compound concentrations:100 nM and 1000 nM (sheet 'Lestaurtinib' of Supplementary Table 1),run:Lestaurtinib_02443_R2,Plate:MR009",1360 nM
same,potency estimated from few doses,"MAP2K1; compound concentrations:100 nM and 1000 nM (sheet 'Lestaurtinib' of Supplementary Table 1),run:Lestaurtinib_02473_R1,Plate:MR010",1690 nM
same,potency estimated from few doses,"MAP2K1; compound concentrations:100 nM and 1000 nM (sheet 'Lestaurtinib' of Supplementary Table 1),run:Lestaurtinib_02473_R2,Plate:MR010",1430 nM
same,potency estimated from few doses,"MAP2K1; compound concentrations:100 nM and 1000 nM (sheet 'Lestaurtinib' of Supplementary Table 1),run:Lestaurtinib_02566_R1,Plate:MR014",656 nM
same,potency estimated from few doses,MAP2K1; [1],1430 nM
